Bioassay records as filed in PubChem.
This excerpt belongs to a sample that is enriched for hits.
14-3-3g Raf: 14-3-3 gamma protein interaction modulation; P61981; FP, 14-3-3gamma / TMR-pS259-Raf peptide binding; inhibition, % at 40 µM; hit rate 0.19% among 160,000; AID 422; in the data active = inhibition above about 30%;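 also: 0% = protein plus tracer without compound and 100% = blank with tracer alone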
Target sequence (P61981 whole entry, looked up): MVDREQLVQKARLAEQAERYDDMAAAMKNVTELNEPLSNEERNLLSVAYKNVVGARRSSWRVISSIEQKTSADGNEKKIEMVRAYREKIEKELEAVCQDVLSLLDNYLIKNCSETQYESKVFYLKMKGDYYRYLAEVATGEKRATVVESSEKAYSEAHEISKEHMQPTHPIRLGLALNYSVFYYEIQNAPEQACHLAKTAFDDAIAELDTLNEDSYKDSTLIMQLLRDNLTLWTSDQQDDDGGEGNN
* = called active by the depositor; + = active, no number; ! = a repeat was not active.

SMILES	14-3-3g Raf
COc1ccc(C2C(C(=O)OCC3CCCO3)=C(C)NC3=C2C(=O)CC(c2ccccc2OC)C3)cc1OC (centres undefined)	-19
Cc1cc(C)cc(N(CC(=O)Nc2cccc(C(F)(F)F)c2)S(C)(=O)=O)c1	0
Cc1ccc(CNC(=O)CCNC(=O)c2ccc(Br)o2)cc1	-4
O=C(NC1CCCCCCC1)c1ccc(N2CC3CC(C2)c2cccc(=O)n2C3)c(NS(=O)(=O)c2ccc(F)cc2)c1 (centres undefined)	-5
Nc1ccc(C(=O)Nc2ccc(N)cc2N)cc1	-33
C=CCSc1nnc2c(n1)OC(c1ccc(OC)c(OC)c1)Nc1ccccc1-2 (centres undefined)	-4
CCOc1ccc([N+](=O)[O-])cc1C1Nc2ccccc2-c2nnc(SC)nc2O1 (centres undefined)	38*
Clc1ccc(-c2nc3ncccn3c2Nc2ccc3c(c2)OCO3)cc1	-7
Cc1ccc(CSc2nnc3c(n2)OC(c2ccc(C(=O)O)cc2)Nc2ccccc2-3)cc1 (centres undefined)	-11
CNC(=O)C(Sc1ccccc1)c1ccccc1 (centres undefined)	125*
Cc1ccc(N=C2C(=O)Nc3ccccc32)cc1	-4
Cc1nc2cc(C(=O)O)ccc2s1	-7
COc1ccccc1NC(=O)c1cc2ccccc2c(C=Nc2ccc(NC(C)=O)cc2)c1O	73*
COc1ccccc1N=Cc1c(O)c(C(=O)Nc2ccccc2)cc2ccccc12	13
Cc1ccccc1-c1nc2cc(N=Cc3cc(Cl)cc([N+](=O)[O-])c3O)ccc2o1	-6
COc1ccccc1CNC(=O)c1ccc2c(c1)N(Cc1ccccc1C)C(=O)CS2	-9
CCOC(=O)C(CC(=O)O)N1CCCCC1 (centres undefined)	36*
CCCCCCSc1nnc2c(n1)OC(C)Nc1ccccc1-2 (centres undefined)	44*
O=C(COc1ccc2c(c1)C(=O)CC1(CCCCC1)O2)NCc1ccccc1	-1
CCSc1nnc2c(n1)OC(c1ccccc1C)Nc1ccccc1-2 (centres undefined)	41*
O=C(O)CN1CC(=O)N(C2CCCC2)C(c2cccc(F)c2)C1=O (centres undefined)	-7
CCCSc1nnc2c(n1)OC(c1cccc(C)n1)Nc1ccccc1-2 (centres undefined)	-5
CCCC12CN3CC(C)(CN(C1)C31C(=O)Nc3ccc(Br)cc31)C2=O (centres undefined)	4
O=C(O)c1ccccc1N=CC(Br)=Cc1ccccc1	-12
O=C(CSc1nnc(-c2ccco2)o1)c1cccc2ccccc12	-20
SMILES	14-3-3g Raf
CN1C(=O)C(O)(CC(=O)c2ccc(Br)s2)c2ccccc21 (centres undefined)	1
C=CCSc1nnc2c(n1)OC(c1cccc(O)c1)Nc1ccccc1-2 (centres undefined)	-5
O=c1oc2ccccc2cc1C1=NN(c2ccccc2)C(c2ccccc2)C1 (centres undefined)	54*
O=c1c2ccccc2nc(-c2ccccc2Cl)n1Cc1ccccc1F	0
O=C1c2cccc3c(NCCCO)ccc(c23)C(=O)N1CCCO	+
CCOc1ccc(S(=O)(=O)N=C(N)c2ccccc2)cc1	0
Cc1ccccc1C1C2=C(CC(C)(C)CC2=O)N(CCc2ccccc2)C2=C1C(=O)CC(C)(C)C2	-3
COc1ccc(C2/C(=C(\O)c3ccc(Cl)cc3)C(=O)C(=O)N2CC(C)C)c(OC)c1 (centres undefined)	11
Cc1csc(NC(=O)CSc2nsc(SCC(=O)Nc3nc(C)cs3)c2C#N)n1	75*
CCOc1ccc(S(=O)(=O)N=C2C=C(Nc3ccc(OC)cc3)C(=O)c3ccccc32)cc1	-3
CC1=C(C(=O)OCCOc2ccccc2)C(c2ccsc2)C2=C(CCCC2=O)N1 (centres undefined)	2
O=C1CCCC(=O)N1c1ccc(N2CCCCCCC2)c([N+](=O)[O-])c1	-3
COc1ccc(C(=O)Oc2ccc(C(C)=O)cc2)c(OC)c1	38*
Cc1cccn2c(=O)c3cc(C(=O)N4CCCc5ccccc54)sc3nc12	-5
Cc1ccccc1C(=O)Nc1ccccc1C(=O)Nc1ccccc1	35*
CC12CC(c3ccccc3O1)N(C(=O)c1ccc([N+](=O)[O-])cc1)C(=O)N2c1ccc(F)cc1 (centres undefined)	4
C=CCSc1nnc2c(n1)OC(c1cccnc1)Nc1ccccc1-2 (centres undefined)	-17
CCc1ccc(NS(=O)(=O)c2ccc3[nH]cc(C(=O)NCc4ccccc4)c(=O)c3c2)cc1	-15
Cc1ccc(NC(=O)c2ccccc2C)cc1I	-6
O=C(O)c1cc(-c2ccc(F)cc2)nc2ccccc12	2
Cn1c(=O)c(NC2CCCCC2)c2c3c(cccc31)C(=O)c1ccccc1-2	32*
COc1ccc(C2C(C(=O)OCCOc3ccccc3)=C(C)NC3=C2C(=O)CC(C)(C)C3)cc1 (centres undefined)	-3
COCCOC(=O)C1=C(C)NC(=O)NC1c1c(OC)ncnc1OC (centres undefined)	-7
CCCSc1nnc2c(n1)OC(c1cccs1)Nc1ccc(Br)cc1-2 (centres undefined)	-26
CC(C)(C)NC(=O)CSc1nsc(SCC(=O)NC(C)(C)C)c1C#N	-1
SMILES	14-3-3g Raf
Nc1c(C(=O)NCCc2ccccc2)sc2nc(-c3ccccc3)cc(C(F)(F)F)c12	-2
COc1ccccc1N(CCCN1C(=O)c2cccc3cccc(c23)C1=O)C(=O)C12CC3CC(CC(C3)C1)C2	3
Nc1nc(N)nc(-c2ccccc2)n1	-1
CCC(=O)N1CCc2cc(S(=O)(=O)N3CCCCC3c3cccnc3)ccc21 (centres undefined)	-20
Oc1ccc(Cl)cc1N=Cc1ccc(OCc2ccccc2)cc1	-7
CC(=O)C(CCC#N)(CCC#N)c1ccccc1	-13
O=C(NCCSCCNC(=O)C(F)(F)F)C(F)(F)F	4
Oc1c(-c2ccc(F)cc2)c2nc3ccccc3nc2c2ccccc12	53*
O=C1C(=O)N(CCCn2ccnc2)C(c2ccncc2)/C1=C(\O)c1ccc(F)cc1 (centres undefined)	0
N#Cc1c(N=Cc2cc([N+](=O)[O-])ccc2Cl)sc2c1CCCC2	1
CCCCSc1nnc2c(n1)OC(c1ccccc1OC)Nc1ccccc1-2 (centres undefined)	-1
COCCOC(=O)C1=C(C)N=C2SCCC(=O)N2C1c1cccc(OC)c1 (centres undefined)	-2
O=C(Cn1c2ccccc2c(=O)c2ccc(Cl)cc21)Nc1ccc(Cl)cc1	1
CCCSc1nnc2c(n1)OC1(CCCC1)Nc1ccccc1-2	6
O=C(Nc1cccc(N=Cc2c(O)ccc3cc([N+](=O)[O-])ccc23)c1)c1ccc(F)cc1	-1
O=C1c2ccccc2C(=O)c2c(Br)cccc21	-2
CCc1ccc(C2Nc3ccccc3-c3nnc(SC)nc3O2)cc1 (centres undefined)	149*
Cc1csc(NC(=O)CSc2nc(-c3cccs3)cc(-c3cccs3)c2C#N)n1	-26
CCN(CC)C(=O)c1ccc2c(c1NCCO)C(=O)c1ccccc1C2=O	-311
Oc1ccc(N=Cc2ccc(OCc3ccccc3)cc2)cc1	35*
CCc1ccccc1N(C)S(=O)(=O)c1ccc2[nH]cc(C(=O)NCCc3ccccc3)c(=O)c2c1	-2
Cc1cc(C)nc(SCC(=O)Nc2ncc([N+](=O)[O-])s2)n1	-16
CC(=O)Nc1ccc(NC(=O)c2ccc3c(c2)C(=O)c2ccccc2-3)cc1	-17
